Jurkat NFkB inh – inhibitors of induced NF-kB luciferase reporter, primary screen, TCR NF-kB activation inhibitor project, cell-based, luminescence, uHTS; inhibition, % at 4 µM; hit rate 0.53% among 330,000; Jurkat, PMA/ionomycin-induced NF-kB luciferase reporter; in the data active = inhibition above about 50%
697 NFkB inh – inhibitors of PMA/ionomycin-induced NF-kB reporter, 697 cells, primary screen, B-cell NF-kB inhibitor project, cell-based, luminescence, uHTS; hit rate 0.33% among 330,000; 697 B-cell NF-kB luciferase reporter, 16 h; inhibition, % at 4 µM; in the data active = inhibition above about 35%
Calb FLC – C. albicans growth inhibition with fluconazole, primary screen, CaCi-2 strain, Alamar Blue fluorescence; C. albicans CaCi-2 (fluconazole-resistant clinical isolate) + fluconazole, 48 h; growth inhibition, % (concentration not given with the values); hit rate 0.57% among 300,000;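 active = growth inhibition above about 58% in most replicates, limit read from the data, passing the limit was not always enough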;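 note: all wells also contain fluconazole at 8 µg/ml as a sub-toxic cotreatment; 0% = median of DMSO wells and 100% = median of geldanamycin control wells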
Shn3 3UTR inh – reduction of Shn3 3'UTR firefly luciferase signal, primary screen, Schnurri-3 inhibitor project, cell-based, Clone20 osteoblasts, set 2 | hit rate 0.52% among 360,000 | AID 588674, 2011 | inhibition, % at 12.5 µM | Clone20 osteoblast Shn3 3'UTR firefly luciferase, 24 h;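 active = mean inhibition of at least 75% with every replicate also reaching 75%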;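 note: 0% = median of neutral control wells and 100% = pilot-screen positive control compound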
Beta apoptosis – inhibitors of cytokine-induced beta cell apoptosis, primary screen, luminescence | INS-1E cytokine-induced death, ATP luminescence, 48 h; percent of positive-control rescue, neutral wells zero | protection from apoptosis, % (test concentration not listed) | hit rate 0.8% among 300,000 | AID 435005, 2010;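 active = Every replicate reaches about 75%, or at least half do and their mean reaches it too, limit read from the data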;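 note: 0% = cytokine-treated negative control wells and 100% = positive control rescue; higher means more ATP so stronger rescue from cytokine killing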
697 NFkB conf – PMA/ionomycin-induced NF-kB reporter inhibitors, 697 retest, confirmation, B-cell NF-kB inhibitor project, cell-based, luminescence, single concentration | shares compounds with 697 NFkB inh | 697 B-cell NF-kB luciferase, 16 h | AID 449746, 2010 | inhibition, % at 4 µM | hit rate 35% among 2,000; in the data active = inhibition mostly above about 28%, no sharp cut-off; inactive = mostly below about 22%
* marks the source's active call; other numbers are inactive results; i = inactive; . = no result shown. A selection: hits, their analogues and other compounds. The true share with any hit is near 2%.

SMILES	Jurkat NFkB inh	697 NFkB inh	Calb FLC	Shn3 3UTR inh	Beta apoptosis	697 NFkB conf
O=C(Oc1cccc(/C=N/Nc2nc(Nc3ccccc3)nc(N3CCOCC3)n2)c1)c1ccco1	-76.3	43.4*	16.2	9.3	10.8	49.3*
COc1ccc(C(=O)CC(=O)c2ccccc2O)cc1	-83.5	-104.9	-11.1	-51.2	-1.2	.
CN(C)CCOC1c2ccccc2CSc2ccccc21 (stereo unspecified)	-27.2	7.3	7.8	.	.	.
CCN(CC)C(=O)C1=C(C)N(CCC2=CCCCC2)C(=O)C(CC(=O)NC(c2ccccc2)c2ccccc2)C1 (stereo unspecified)	.	.	.	23.3	.	.
Brc1cc2[nH]cnc2c2ccccc12	-0.9	38.8*	31.1	-0.3	-20.5	25.6
O=C(Nc1ccccc1O)c1ccc(NC(=O)C2CC2)cc1	-37.6	-298.7	-0.9	-258.5	-0.3	-286.2
COc1ccc(NS(=O)(=O)c2cc(NC(=O)c3nn(C)c(=O)c4ccccc34)ccc2OC)cc1	3.4	37.4*	-19.7	20.9	8.3	22.1
O=C(NC1CCCc2c1cnn2-c1ccccc1F)c1ccccn1 (stereo unspecified)	-65.8	i	2.2	3.1	-0.2	i
O=C(NC(=S)N1CCN(c2ccc([N+](=O)[O-])cc2)CC1)c1ccccc1F	-8.4	5.8	-4.3	1.8	2.1	.
CCC(CO)Oc1cc(NCc2ccccc2O)c2ncn(C(C)C)c2c1 (stereo unspecified)	-8.6	44.9*	.	15.6	-5.4	46.0*
Cc1ccc2c(c1)-n1c(nc3ccccc3c1=O)C(Cc1ccccc1)NC2=O (stereo unspecified)	19.8	-1.1	.	.	-3.3	.
Cc1cccc(Cn2nc(C(C)(C)C)cc2C(=O)Nc2ccc(F)cc2)c1	-45.0	-299.3	-2.8	0.1	30.2	-369.6
O=C(N/N=C/c1ccc(-c2ccccc2Cl)o1)c1ccccc1	-22.8	-57.3	7.8	-58.2	5.1	.
COc1ccc(-c2cc(C(=O)N(C)CC(=O)Nc3ccccc3Br)c3ccccc3n2)cc1OC	19.7	44.4*	7.7	1.5	11.5	20.9
NNC(=O)COc1ccc(-c2nccc(-c3ccc(F)cc3)n2)cc1	7.5	60.5*	-6.0	22.5	-4.2	50.2*
CCOC(=O)C1CCN(C(=O)c2ccccc2NC(C)=O)CC1	11.3	38.8*	-7.4	-19.4	-3.5	7.5
O=S(=O)(c1ccc(Br)cc1Cl)N1CCN(CCO)CC1	7.4	12.9	-5.3	-15.5	-1.0	.
CC(C)[C@@H]1CC[C@@H](C)C[C@H]1O	.	.	.	7.1	.	.
COc1ccc(C(=O)NCCN2CCOCC2)cc1S(=O)(=O)Nc1ccc(C)cc1	3.3	17.1	.	-8.2	-1.1	.
O=C(N/N=C/c1ccc([N+](=O)[O-])o1)c1cc(-c2ccncc2)nc2ccccc12	-5.4	3.2	26.2	10.6	28.7	.
FCCCOc1ccc(-c2nccc(-c3ccccn3)n2)cc1	-4.3	-7.7	3.3	-20.6	0.9	.
OC(c1ccc(F)cc1)c1ncc(-c2ccc3ccccc3c2)[nH]1 (stereo unspecified)	.	.	.	-22.0	.	.
N#CC1=C(N)Oc2cc(Nc3ccccc3)ccc2C1c1ccncc1 (stereo unspecified)	-8.5	37.1*	17.4	25.2	-8.1	41.0*
O=C(CSc1n[nH]c(=O)[nH]c1=O)Nc1ccc(Br)cc1Br	1.6	5.8	.	-17.9	-1.4	.
COc1cc(C(=O)Nc2ccc(C(=O)c3cccs3)cc2)cc(OC)c1OC	22.3	36.5*	13.4	27.4	7.7	6.5
SMILES	Jurkat NFkB inh	697 NFkB inh	Calb FLC	Shn3 3UTR inh	Beta apoptosis	697 NFkB conf
COc1cc2c(cc1OC)C(=O)C(Br)CC2 (stereo unspecified)	.	.	.	35.0	.	.
Cc1cc2nc(-c3ccc(SCC(=O)N4CCc5ccccc54)nc3)[nH]c2cc1C	-126.3	-312.6	-2.7	-44.7	15.0	-200.5
Cc1cc(C)c(C(=O)NC2CCCc3c2cnn3-c2cccc(C)c2C)o1 (stereo unspecified)	20.4	-276.1	3.2	29.5	5.1	-23.2
Cc1ccc(C=C2SC(=S)N(CCCC(=O)Nc3cccc(C(=O)O)c3)C2=O)cc1	.	.	.	-14.3	.	.
CSC1CCCCC1(O)CSc1nc2c(cc1C#N)CCCC2 (stereo unspecified)	-11.8	39.8*	5.4	-1.6	2.9	47.5*
CCOC(=O)c1[nH]c(=O)[nH]c1CN(Cc1ccco1)Cc1[nH]c(=O)[nH]c1C(=O)OCC	-2.3	-1.5	9.6	-0.5	-0.9	.
